Screens deposited in PubChem by National Center for Advancing Translational Sciences (NCATS).
The list is not random: actives were taken first. Their share in the collection is about 6.2%.
Luc counter: Kinase-Glo luciferase inhibition (counter-screen) | Q27757 | Kinase-Glo luciferase, ATP luminescence, 8 min | Potency, µM (doses to about 38.3 µM), for the others: top-dose activity change, negative = inhibition, usual class: inhibitors | hit rate 0.28% among 200,000 | AID 1379; also: nearly all actives have a fitted effect of over 60% in size
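Light output from Kinase-Glo luciferase with luciferin and 10 uM ATP in 50 mM imidazole pH 7.2, KCl, MgCl2, Tween 20, BSA; compound pin-delivered, 8-min ambient incubation, then luminescence read.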
Gal4-VP16 FLuc: Gal4-VP16 reporter inhibition counter-screen; AID 2546; Drosophila S2 Gal4-VP16 UAS-luciferase, luminescence, 20 h; hit rate 3.5% among 310,000; Potency, µM (highest dose often 53.6 µM), inactives show at the top dose activity, negative = inhibition, hits mostly inhibitors;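 also: Gal4-VP16 expression switched on by copper sulfate through the metallothionein promoter; nearly all actives have a fitted effect of over 50% in size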
RORg inh: blocks mouse ROR gamma transcriptional activity; Drosophila S2 Gal4-RORgamma UAS-luciferase reporter, 20 h; Potency, µM (top dose mostly 53.6 µM), for the others: at the top dose activity change, negative = inhibition, actives largely listed as inhibitors; hit rate 5.4% among 310,000; P51450; also: nearly all actives have a fitted effect of over 60% in size
Target sequence (P51450 whole entry, looked up, the tested form may be a part): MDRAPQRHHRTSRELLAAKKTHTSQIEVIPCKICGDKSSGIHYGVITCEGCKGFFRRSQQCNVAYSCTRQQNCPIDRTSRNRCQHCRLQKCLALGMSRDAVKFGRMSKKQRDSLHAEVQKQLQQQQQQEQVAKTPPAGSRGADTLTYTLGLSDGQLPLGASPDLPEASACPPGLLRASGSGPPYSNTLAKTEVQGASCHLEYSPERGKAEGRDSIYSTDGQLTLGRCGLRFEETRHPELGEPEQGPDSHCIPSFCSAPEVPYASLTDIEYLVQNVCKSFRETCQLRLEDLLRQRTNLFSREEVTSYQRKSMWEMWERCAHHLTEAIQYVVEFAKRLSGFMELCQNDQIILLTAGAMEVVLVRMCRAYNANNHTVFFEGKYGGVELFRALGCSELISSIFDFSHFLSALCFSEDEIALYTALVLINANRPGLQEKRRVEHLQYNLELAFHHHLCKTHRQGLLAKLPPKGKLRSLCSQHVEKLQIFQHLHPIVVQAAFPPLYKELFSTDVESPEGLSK
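Luminescence from a UAS-regulated Photinus luciferase reporter in stably transfected Drosophila Schneider cells is measured; decreased signal marks ROR gamma inhibition. Fusion expression is induced by 700 uM copper sulfate for 20 hr.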
Active calls of the source: *; ? = inconclusive; / = not tested or not shown; [ ] = remark or other dose. Calls follow the shape of the dose curve; as a rule, active = well fitted curve in the direction sought with a large enough effect; inconclusive = small, poorly fitted or top-dose-only effect, or another doubt; inactive = no such curve, though single readings can be large; an effect the other way counts as inactive or inconclusive. % is scaled to controls: 0 for no effect and ±100 for the full control effect; potency is read from the fitted curve at half-maximal effect.

SMILES	Luc counter	Gal4-VP16 FLuc	RORg inh
COCCCNC(=S)NC(=O)c1ccc(C)cc1	-0.7%	?	12.6µM*
O=[N+]([O-])c1cc(CN2CCOCC2)c2cccnc2c1O	0.1%	4.4%	2.6%
COc1ccc(C2(c3ccc(O)cc3O)CC(c3ccccc3Cl)NC(=S)N2)cc1 (stereo not given)	2.5%	-13.3%	1.4%
CCOC(=O)CNC(=O)CSc1nc2cccnc2n1Cc1ccccc1	1.6%	-2.7%	6.7%
Cc1ccc(CCNC(=O)C2CCN(S(=O)(=O)c3ccc4c(c3)NC(=O)CO4)CC2)cc1	/	8.8%	23.1%
CCN1CCC2(CC1)N=C(c1ccc(F)cc1)C(=S)N2C(=O)c1ccc(C(C)(C)C)cc1	/	?	3.98µM*
COc1cccc(-n2nc(C(=O)NCC3CCCO3)c3ccccc3c2=O)c1 (stereo not given)	/	2.5%	-11.6%
O=C(c1ccc(Cn2cc(Br)cn2)cc1)N1N=C(C(F)F)CC1(O)C(F)F (stereo not given)	-0.4%	-29.6%	-25.8%
CCOC(=O)C1CCCN(C(=S)Nc2ccc(Nc3ccccc3)cc2)C1 (stereo not given)	-0.1%	2.4%	?
COc1cccc(Nc2ncc3nc(-c4ccccc4)c(=O)n(C[C@H]4CCCO4)c3n2)c1	-1.3%	-28.1%	8.9%
CC(C)NS(=O)(=O)c1ccc(CCC(=O)NCc2ccncc2)cc1	3.1%	?	-19.1%
CC(C)c1c(C(=O)N/N=C/c2ccco2)nnn1-c1nonc1N	/	4.8%	-24.2%
COc1ccc(OCC(=O)NNC(=O)c2cccs2)cc1	-1.3%	3.2%	-3.9%
C/C(=N\NC(=O)COc1ccccc1-c1ccccc1)c1ccc(O)cc1O	/	?	0.0%
O=c1[nH]c(CNCc2cccnc2)nc2ccccc12	-2.8%	-22.5%	-28.9%
CC(/C=C/c1ccccc1)=N\NC(=O)c1ccc2c(c1)OCCO2	-1.1%	?	12.6µM*
CC1Cc2ccccc2N1C(=S)NC(=O)c1ccc(Cl)cc1Cl (stereo not given)	/	0.708µM*	0.355µM*
CCC(C(=O)NCCC1=CCCCC1)n1nc(C)c2c(C)n(-c3ccccc3)nc2c1=O (stereo not given)	/	-9.3%	4.47µM*
Cc1cc(C)n(-c2nc3sc4c(c3c(=O)[nH]2)CCCC4)n1	-4.1%	1.41µM*	0.708µM*
CN1/C(=C\C(=O)Nc2ccc(Cl)cc2)C(C)(C)c2ccccc21	3.5%	?	?
c1ccc([P+](CC[P+](c2ccccc2)(c2ccccc2)c2ccccc2)(c2ccccc2)c2ccccc2)cc1	-1.1%[7.66 µM]	/	/
COc1cc(NC(=S)N2CCN(C/C=C/c3ccccc3)CC2)cc(OC)c1	2.1%	?	11.2µM*
CC1CCCCN1C(=O)CCn1c(=S)oc2ccccc21 (stereo not given)	/	-16.6%	19.1%
Cc1ccc(-c2nnc(SCCC(=O)N3CCOCC3)o2)cc1	-0.4%	-4.4%	6.31µM*
Cc1ccc(NC(=O)c2ncn[nH]2)cc1	-0.9%	-6.5%	-0.8%
SMILES	Luc counter	Gal4-VP16 FLuc	RORg inh
O=C1CC(c2ccc3c(c2)OCCO3)Oc2ccc([N+](=O)[O-])cc21 (stereo not given)	/	12.6µM*	11.2µM*
Cc1ccc(CNC(=O)CCCCCNc2nc(=S)[nH]c3ccccc23)cc1	-1.0%	-9.3%	?
C=CCCCCCCCCc1nc(SCC(=O)O)n[nH]1	/	-0.4%	1.3%
CCOc1ccc(CCNC(=O)c2cc(C)nn2-c2ccccc2)cc1	/	6.2%	-0.6%
Cc1cccc(NC(=S)NCc2ccc(F)cc2)c1C	/	5.01µM*	3.55µM*
CCOC(=O)c1sc(=NC(=O)c2c(F)cccc2F)n(C)c1C	/	23.7%	42.8%
COc1ccc(OC)c(CNc2nc3ccccc3n2CCN2CCCCC2)c1	1.3%	1.7%	10.9%
CCOC(=O)C1CCCN(C(=O)Cn2ncc3c([nH]c4ccc(C)cc43)c2=O)C1 (stereo not given)	/	-17.2%	-1.6%
Cc1ccc(/C=N/NC(=O)c2ccncc2)s1	/	?	7.08µM*
CN(C1CC(C)(C)N(O)C(C)(C)C1)S(=O)(=O)CC12CCC(CC1=O)C2(C)C (stereo not given)	0.2%	-6.3%	-9.6%
COc1ccc(-c2noc(CN3CCCCC3c3nccn3C)n2)cc1 (stereo not given)	1.9%	?	3.55µM*
Cc1noc(C)c1-c1nc(NCCN2CCOCC2)c2ccccc2n1	/	5.9%	-41.1%
O=C(N/N=C/c1ccccn1)c1cc(-c2ccc3ccccc3c2)n[nH]1	-3.2%	15.8µM*	15.8µM*
CC(C)C[C@H](NC(=O)c1nc[nH]c1C(=O)NC1CCN(C(=O)OC(C)(C)C)CC1)C(=O)OCc1ccccc1	/	?	-22.0%
Cc1cccc2c3c(ccc12)C1=C(C(=O)C3=O)[C@@H](C)CO1	/	-11.4%	-1.2%
O=C(Nc1cccnc1)c1ccc(-c2ccccc2)cc1	-4.3%	2.1%	22.2%
